Sampled rows, rich in hits. Any-hit rate of the full collection: about 3.3%.
Wnt bcat act: activators of Wnt/beta-catenin signaling. 300,000 tested, 1.2% active. activation, % at 9.35 µM. Wnt/beta-catenin reporter cell assay, activator, plate reader; in the data active = activation above about 30%, passing the limit was not always enough; inconclusive = no clear call, values can overlap the other calls;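 note: 0% = neutral control wells and 100% = positive control wells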
GAA850 FXN act: activators of GAA850 frataxin (FXN) promoter; HEK293 lucGAA850 FXN promoter luciferase reporter, 24 h; percent of 10 µM SAHA response; activation, % at 6 µM; 360,000 tested, 0.56% active; AID 540364;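 active = activation above the average of all compounds screened plus 3 SD, cutoff fixed separately per campaign, cut at about 7.5% in these data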;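 note: 0% = DMSO wells and 100% = 10 µM SAHA wells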
C2C12 statin: suppression of simvastatin myotoxicity; AID 602340; 330,000 tested, 0.78% active; rescue of ATP level, % at 7.49 µM; C2C12 myotubes + simvastatin, ATP luminescence, 48 h; scaled: DMSO 0, geranylgeraniol control 100;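 active = mean ATP rescue above about 67%, or every replicate alone reaching that limit, limit read from the data, passing the limit was not always enough; inconclusive = no clear call, values can overlap the other calls; inactive = mean under the limit and some replicate under it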;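 note: myotubes were challenged with 10 µM simvastatin during compound exposure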
esBAF inh: inhibitors of esBAF chromatin remodeling in mouse ES cells | Bmi1-luciferase knock-in reporter, 24 h; 100% = twice the neutral-well signal | reporter increase, % at 12.5 µM | 350,000 tested, 2% active | AID 602393; in the data active = activation above about 40%; inconclusive = no clear call, values can overlap the other calls;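 note: 0% = median of the plate's neutral control wells and 100% = double that signal; a rise in the Bmi1 reporter signal indicates esBAF inhibition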
MITF act: activators of MITF-driven TRPM1 promoter activity in SK-MEL-5 cells | activation, % at 12.5 µM | 300,000 tested, 0.75% active | SK-MEL-5 TRPM1-promoter luciferase, 24 h; % of positive control, neutral wells = 0 | AID 588334;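 active = mean activation of at least 80% with every replicate also reaching 80%; inconclusive = mean reaches 80% but some replicate falls short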;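 note: 0% = neutral control wells and 100% = parthenolide positive control wells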
Numbers without * were called inactive.

How did C[C@@H]1CCCCO[C@@H](CN(C)C(=O)c2ccccc2)[C@H](C)CN([C@H](C)CO)C(=O)c2cc(NC(=O)CCCN(C)C)ccc2O1 do in these assays?
C2C12 statin: -2.7; esBAF inh: 1.2

What do the screens show for `O=Cc1ccc(OCc2ccc3ccccc3c2)cc1`?
Wnt bcat act: 15.7; GAA850 FXN act: -4.6; C2C12 statin: -0.9; esBAF inh: 50.5*; MITF act: 103.5*

How did CCOC(=O)c1ccc(NC(=O)N2CCc3ccccc3C2)cc1 do in these assays?
Wnt bcat act: 3.8; GAA850 FXN act: 6.3; C2C12 statin: 4.7; esBAF inh: 9.3; MITF act: 22.0

What do the screens show for `Cc1cc(F)ccc1NC(=O)CCc1c(C)nn(-c2ccc(N3CCCCC3)nn2)c1C`?
Wnt bcat act: -2.0; GAA850 FXN act: -3.6; C2C12 statin: -11.1; esBAF inh: -40.4; MITF act: -6.5

Results for Brc1ccccc1OCCOc1cccc2cccnc12 ?
Wnt bcat act: 15.4; GAA850 FXN act: 4.5; MITF act: 27.3

Results for Cc1nc2ccccc2c(=O)n1Nc1cccc(Cl)c1 ?
Wnt bcat act: -4.9; GAA850 FXN act: 1.8; MITF act: -3.0

Results for NCCCNc1nc(N)c([N+](=O)[O-])c(NC2CCCCC2)n1 ?
Wnt bcat act: -11.0; GAA850 FXN act: -8.2; C2C12 statin: 104.6*; esBAF inh: -1.9; MITF act: -70.3

How did Cc1ccc(N/C=C2/Sc3ccccc3NC2=O)cc1 do in these assays?
Wnt bcat act: 37.3*; GAA850 FXN act: 1.1; MITF act: 56.3

How did CC(C)CSc1nc2ccccc2n1CC(N)=O do in these assays?
GAA850 FXN act: 0.2; C2C12 statin: -4.3; esBAF inh: -2.8; MITF act: 4.4

What do the screens show for `CC(=O)c1sc(Nc2nc3ccc(F)cc3s2)nc1C`?
Wnt bcat act: 67.0*; GAA850 FXN act: 2.6; MITF act: 43.5

What do the screens show for `C(=N\Nc1nc2ccccc2[nH]1)/c1ccccc1`?
Wnt bcat act: 0.4; GAA850 FXN act: 4.4; C2C12 statin: -10.0; esBAF inh: 55.0*; MITF act: 80.0

How did O=C(c1ccccc1)N1CCc2ccccc21 do in these assays?
GAA850 FXN act: 0.0; C2C12 statin: 23.6; MITF act: -1.5

Results for Cc1ccc(-c2cnc3c(c2)C(=O)N([C@H](C)CO)C[C@H](C)[C@H](CN(C)C(=O)Cc2ccccc2)O3)cc1 ?
C2C12 statin: 29.2; esBAF inh: 1.6

Results for O=C(Nc1ccc(-c2noc(CCc3ccccc3)n2)cc1)c1cccnc1 ?
GAA850 FXN act: 3.0; C2C12 statin: -18.7; esBAF inh: 49.4*; MITF act: 2.8

How did CC(=O)Nc1cc2c(cc1Cl)-c1ccccc1C2 do in these assays?
Wnt bcat act: -0.2; GAA850 FXN act: 1.6; C2C12 statin: -5.3; esBAF inh: 51.8*; MITF act: 19.3

Results for COc1ccc(S(=O)(=O)Nc2ccc3c(c2)C(=O)N([C@@H](C)CO)C[C@H](C)[C@@H](CN(C)S(=O)(=O)c2c(C)noc2C)OCCCC[C@H](C)O3)cc1 ?
esBAF inh: 0.8

What do the screens show for `Cc1sc2nc3ccc(N4CCCCC4)nn3c(=O)c2c1C`?
Wnt bcat act: -1.6; GAA850 FXN act: 4.4; C2C12 statin: 112.9*; esBAF inh: -4.9; MITF act: 121.0*

How did CC1CCCCN1S(=O)(=O)c1ccc(C(=O)Nc2sccc2C(N)=O)cc1 (configuration not stated) do in these assays?
Wnt bcat act: 13.0; GAA850 FXN act: 6.2; C2C12 statin: 108.7*; esBAF inh: 82.6*; MITF act: 58.0

How did C[C@@H]1CCCCO[C@@H](CN(C)C(=O)Nc2ccc(F)cc2)[C@@H](C)CN([C@H](C)CO)C(=O)c2cc(NC(=O)c3ccccc3)ccc2O1 do in these assays?
esBAF inh: -0.2

How did O=C(Nc1nc(-c2ccccc2)cs1)c1cccc([N+](=O)[O-])c1 do in these assays?
GAA850 FXN act: -1.7; C2C12 statin: -16.7; esBAF inh: 61.3*; MITF act: 25.5

Results for Fc1cccc2sc(Nc3nc4cc5c(cc4s3)OCO5)nc12 ?
Wnt bcat act: 14.4; GAA850 FXN act: 4.6; C2C12 statin: -4.4; esBAF inh: 95.6*; MITF act: 69.7

Results for Brc1ccc(OCc2cn3ccccc3n2)cc1 ?
Wnt bcat act: 17.2; GAA850 FXN act: 4.7; MITF act: 92.9*

Results for Cc1cccc(OCC(=O)Nc2cccc(O)c2)c1 ?
Wnt bcat act: 33.8*; GAA850 FXN act: -3.2; C2C12 statin: 3.2; esBAF inh: 22.5

Results for COc1ccc(CC(C)N2CCN(Cc3ccccc3)CC2)c(OC)c1 (configuration not stated) ?
Wnt bcat act: -2.2; GAA850 FXN act: -0.2; C2C12 statin: 95.6*; esBAF inh: -8.4; MITF act: -0.6

Results for CC(C)C#Cc1ccc2c(c1)O[C@H](CN(C)C(=O)NC(C)C)[C@@H](C)CN([C@@H](C)CO)S2(=O)=O ?
C2C12 statin: -8.6; esBAF inh: 1.9

How did COc1ccc(OCc2cc(C(=O)N3CCCC(CO)C3)no2)c2ccccc12 (configuration not stated) do in these assays?
Wnt bcat act: 32.7*; GAA850 FXN act: 5.1; MITF act: 21.6

What do the screens show for `CCCNC(=O)C[C@@H]1CC[C@H]2[C@H](COc3ccc(NC(=O)c4ccc(OC)cc4)cc3C(=O)N2C)O1`?
C2C12 statin: -7.6; esBAF inh: 4.4

What do the screens show for `COc1cccc(C#CC2=CC(=O)CC(C)(C)C2)c1`?
Wnt bcat act: -1.7; GAA850 FXN act: -5.9; C2C12 statin: 17.2; esBAF inh: 133.6*

How did N/C(=N\OC(=O)c1ccc(Cl)cc1Cl)c1ccncc1 do in these assays?
Wnt bcat act: 34.8*; GAA850 FXN act: 5.9

How did CC(=O)N1CC[C@@H]2[C@H]1c1cc(-c3cccc(F)c3)ccc1N(C)[C@@H]2CO do in these assays?
C2C12 statin: -6.4; esBAF inh: 0.4

Results for Cc1nc2c(-c3ccccc3)c[nH]n2c(=O)c1Cc1ccccc1 ?
Wnt bcat act: 5.6; GAA850 FXN act: 4.0; C2C12 statin: -2.9; esBAF inh: 46.8*; MITF act: 20.5

Results for CCOCc1cc(C)[nH]c(=O)c1C#N ?
Wnt bcat act: -2.7; GAA850 FXN act: 0.7; C2C12 statin: 99.4*; esBAF inh: -5.5; MITF act: -7.4

What do the screens show for `O=C(C[C@H]1C[C@H]2c3cc(NC(=O)CC4CC4)ccc3O[C@H]2[C@@H](CO)O1)NCc1cccnc1`?
C2C12 statin: -5.9; esBAF inh: -6.3

Results for COc1cc2cc(CN(CCc3ccccc3C)C(=S)NCCCN(C)C)c(=O)[nH]c2cc1OC ?
GAA850 FXN act: -3.1; MITF act: -11.3

Results for CCS(=O)(=O)NCC[C@@H]1CC[C@@H](NS(=O)(=O)c2cccc(F)c2)[C@H](CO)O1 ?
C2C12 statin: -7.2; esBAF inh: 1.4

Source: PubChem BioAssay (several laboratories)
